# Only some compounds are listed: those with a hit (about 31% of all), similar ones and a draw of the others.
# CYP2C19 inh: blocks human cytochrome P450 2C19; AID 778; inhibition, % at 5 µM; P33261; 96,000 tested, 21% active; CYP2C19 Supersomes, luciferin-H EGE luminescence, 30 min;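 active = CYP2C19 inhibition above a set limit at 5 µM in the primary screen, cut at about 50% in these data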;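 note: plate controls were negative control wells for no effect and 2.5 mM tranylcypromine positive control for full effect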
# CYP2C19 activ: cytochrome P450 2C19 (human) activation; P33261; recombinant CYP2C19, luciferin-H EGE luminescence; active compounds read high; 0 = fully inhibited enzyme, 1 = untreated enzyme; activation factor at 5 µM; 96,000 tested, under 10 active; AID 1025;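 active = activation factor of at least 2 at 5 µM in the primary screen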;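 note: 0 = wells with 2.5 mM tranylcypromine and 1 = vehicle-only wells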
# CYP2C9 inhib: inhibitors of human CYP2C9; P11712; CYP2C9 Supersomes, luciferin-H conversion, luminescence; AID 777; inhibition, % at 5 µM; 96,000 tested, 20% active;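 active = blocking of liver enzyme CYP2C9 beyond about 50% at 5 µM, limit read from the data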
# Target sequence (P11712 whole entry, looked up): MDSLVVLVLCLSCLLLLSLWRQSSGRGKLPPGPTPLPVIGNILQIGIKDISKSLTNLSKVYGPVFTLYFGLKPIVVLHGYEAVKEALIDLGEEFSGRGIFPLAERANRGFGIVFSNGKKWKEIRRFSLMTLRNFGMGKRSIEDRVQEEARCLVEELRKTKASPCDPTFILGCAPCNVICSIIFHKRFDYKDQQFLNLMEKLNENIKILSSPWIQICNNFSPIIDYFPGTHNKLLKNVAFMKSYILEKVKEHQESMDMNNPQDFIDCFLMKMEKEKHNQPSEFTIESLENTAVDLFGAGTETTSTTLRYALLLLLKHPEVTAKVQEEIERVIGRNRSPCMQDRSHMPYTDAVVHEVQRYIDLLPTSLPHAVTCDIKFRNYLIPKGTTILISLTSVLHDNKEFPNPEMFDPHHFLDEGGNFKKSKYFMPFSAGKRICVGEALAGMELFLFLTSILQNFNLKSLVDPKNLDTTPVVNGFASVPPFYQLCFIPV
# CYP2C9 act: CYP2C9 (human) activation; P11712; 96,000 tested, 1.4% active; recombinant CYP2C9, luciferin-H conversion, luminescence; active compounds read high; factor 1 = untreated enzyme, 0 = blocked; activation factor at 5 µM;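 active = activation factor of 2 or more for CYP2C9 at a 5 µM dose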;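 note: 0 = sulfaphenazole-blocked wells and 1 = vehicle-only wells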
# PLAP activator: activators of human placental alkaline phosphatase; P05187; purified PLAP enzyme, luminescent substrate read-out; active compounds read high; activation fold at 20 µM; 96,000 tested, 1.2% active; AID 696; in the data active = activation fold above about 2
# Starred values were filed as active, the others as inactive.
SMILES,CYP2C19 inh,CYP2C19 activ,CYP2C9 inhib,CYP2C9 act,PLAP activator
CCOC(=O)c1ccc(N2C(=O)CC(N(Cc3ccc4c(c3)OCO4)C(=O)Nc3ccccc3)C2=O)cc1 (stereo not drawn),81.1*,0.2,89.2*,0.1,2*
Cc1ccc(Cn2c(Cc3ccccc3)nc3ccccc32)cc1,41.2,0.6,43.8,0.6,0.9
CCc1cc2cccc(C)c2nc1SCC(=O)N1CCN(C(=O)c2ccco2)CC1,41.7,0.6,57.2*,0.4,1.2
CC(CCc1ccccc1)NC(=O)C(Cc1ccccc1)NS(=O)(=O)c1cccs1 (stereo not drawn),75.8*,0.2,79.4*,0.2,0.7
Cc1ccc(NCCC(=O)c2cccc([N+](=O)[O-])c2)c(C)c1,75.4*,0.2,37.6,0.6,1.1
O=C(COc1ccccc1Cl)N1CCN(c2ccc([N+](=O)[O-])c(N3CCCCC3)c2)CC1,59.1*,0.4,84.2*,0.2,0.9
Cc1cc(Cl)c(OCCCNCc2ccccc2)c(Br)c1,56.6*,0.4,-4.3,1,1
Cc1cccc(C(=O)NC2CC3CCCC(C2)N3C(=O)NC2CCCCC2)c1 (stereo not drawn),48.3,0.5,49.4,0.5,0.9
COc1cc(C(=O)N2CCC(c3nc(-c4cccnc4)no3)CC2)cc(OC)c1OC,-12.1,1.1,-6.8,1.1,1.3
O=C(O)CCn1[nH]c(=O)c2ccccc2c1=O,-2.0,1,-2.5,1,0.8
CCCCn1c(SCC(=O)c2ccccc2)nc2c1c(=O)[nH]c(=O)n2C,43.0,0.6,70.5*,0.3,0.8
C/C(N)=C(/C#N)C(=O)CSc1nnc(-c2ccccc2Br)o1,95.5*,0,-13.2,1.1,0.8
CCS(=O)(=O)NCc1ccc2c(c1)cc(C)n2C,54.2*,0.5,59.9*,0.4,1.2
CCN(CC)S(=O)(=O)c1cccc(-c2nnc(SCC(=O)c3cc(C)n(C4CC4)c3C)o2)c1,64.1*,0.4,69.7*,0.3,1.5
CCC1CCCCN1C(=O)CSc1nnc(-c2c[nH]c3ccccc23)o1 (stereo not drawn),90.7*,0.1,-61.7,1.6,1
CC1CCN(CC(=O)Nc2ccccc2C#N)CC1,75.2*,0.2,30.9,0.7,1
CCOC(=O)C1CCN(C(=O)CCc2ccccc2)CC1,70.7*,0.3,45.9,0.5,1.1
c1ccc2c(c1)ncn2Cc1nnc2sc(-c3ccncc3)nn12,78.5*,0.2,48.8,0.5,1.2
COCCNC(=O)CN(c1cccc(OC)c1)S(=O)(=O)c1ccc(C)cc1,76.0*,0.2,40.2,0.6,1.6
COC(=O)C1CCC(C)(C(=O)Nc2ccccc2)C1(C)C (stereo not drawn),68.1*,0.3,63.8*,0.4,1.1
CN(C)S(=O)(=O)c1ccc(N2CCCC2)c(C(=O)NC(c2ccccc2)c2ccccc2)c1,-6.6,1.1,54.4*,0.5,1.3
O=C(NCCC1=CCCCC1)C1COc2ccccc2O1 (stereo not drawn),87.2*,0.1,58.3*,0.4,1.3
CC(c1ccccc1)N1CCn2c(nc3cc(NC(=O)c4cccs4)ccc32)C1 (stereo not drawn),36.0,0.6,83.6*,0.2,1.9
Cn1nnnc1SCC(=O)Nc1c(Cl)cccc1Cl,9.5,0.9,15.3,0.8,1
CCOC(=O)N1CCN(c2c(NCc3ccccn3)c(=O)c2=O)CC1,27.1,0.7,-17.0,1.2,0.9
SMILES,CYP2C19 inh,CYP2C19 activ,CYP2C9 inhib,CYP2C9 act,PLAP activator
CC1Cc2cc(/C(O)=C3/C(=O)C(=O)N(CC4CCCO4)C3c3ccco3)ccc2O1 (stereo not drawn),-19.1,1.2,-10.2,1.1,1.1
CSc1nc(N(C)NC(=O)c2ccc(F)cc2)c2ccccc2n1,11.5,0.9,26.7,0.7,0.9
Cc1cccnc1NC(=O)Nc1cccs1,50.3*,0.5,27.0,0.7,0.8
CCCC/C(C)=N\NC(=O)CNS(=O)(=O)c1ccc([N+](=O)[O-])cc1,-12.5,1.1,-7.2,1.1,1.1
O=C(C1CCCCC1)N1CCCC(c2nc3c(nnn3Cc3ccccc3)c(=O)[nH]2)C1 (stereo not drawn),20.2,0.8,35.3,0.6,1.6
Cc1ccc(S(=O)(=O)c2nc(S(C)(=O)=O)sc2N(C)C)cc1,16.8,0.8,15.9,0.8,1.1
COC(=O)CSc1c(-c2ccccc2)c2cc(Cl)ccc2[nH]c1=O,33.6,0.7,32.4,0.7,0.9
COc1ccc(S(=O)(=O)N=C2C=C(C)C(=O)C(C)=C2)cc1,66.1*,0.3,-65.6,1.7,1.1
COc1ccc(CCNc2nc(-c3sc(N)nc3C)cs2)cc1OC,36.2,0.6,39.6,0.6,1.2
CCCCN(CCCC)C(=O)c1ccccc1NC(=O)CN1C(=O)c2ccccc2C1=O,92.0*,0.1,92.8*,0.1,1.6
CC1CCCCC1NC(=O)c1cc2c(s1)CS(=O)(=O)C2 (stereo not drawn),-7.3,1.1,40.8,0.6,1.2
O=C(CSc1nc(N2CCCCC2)nc(N2CCCCC2)n1)Nc1nccs1,15.3,0.8,67.4*,0.3,0.8
COC(=O)CN(c1ccc(C)cc1)S(=O)(=O)c1ccc2c(c1)n(C)c(=O)c(=O)n2C,0.1,1,38.7,0.6,1
O=C(Cn1c(=O)n(-c2cccc(Cl)c2)c(=O)n1CC(=O)N1CCCCC1)N1CCCCC1,-4.7,1,-4.0,1,1
COc1cccc(OCc2cc(/C=N/NC(=O)c3ccn[nH]3)ccc2OC)c1,26.5,0.7,40.7,0.6,1.5
Cc1cnc(C(=O)Nc2ccc(C(=O)N3CCCCC3)cc2)cn1,26.8,0.7,-0.5,1,1.1
Cc1cccc(N(CC(=O)NCCSCc2ccco2)S(=O)(=O)c2ccccc2)c1,67.8*,0.3,70.9*,0.3,1.2
COc1ccc(CNc2ccccc2SC)cc1OC,83.4*,0.2,49.4,0.5,1.4
O=C(NCc1ccc(N2CCCC2=O)cc1)Nc1cccc(Cl)c1,59.2*,0.4,72.5*,0.3,0.9
COC(=O)c1cc(OC)c(OC)cc1NC(=O)c1ccccc1,0.8,1,17.2,0.8,0.9
COC(=O)C1=C(C)N(CCC2=CCCCC2)C(=O)C1,97.8*,0,44.1,0.6,1.3
O=C1CCc2cc(S(=O)(=O)NC(Cc3ccccc3)C(=O)NC3CCCC3)ccc2N1 (stereo not drawn),11.1,0.9,15.4,0.8,0.8
O=C(CSc1nnc(-c2ccco2)n1Cc1ccco1)NCc1cccs1,51.1*,0.5,57.0*,0.4,0.9
COc1ccc(-c2ccnc3nc(N4CCOCC4)nn23)cc1,16.6,0.8,30.6,0.7,1
CC1CCCN(S(=O)(=O)c2ccc(NC(=O)CCN3C(=O)c4ccccc4C3=O)cc2)C1 (stereo not drawn),4.2,1,45.3,0.5,1
SMILES,CYP2C19 inh,CYP2C19 activ,CYP2C9 inhib,CYP2C9 act,PLAP activator
CC(C)n1c(SCc2cc(=O)[nH]c3ccccc23)nc2c1c(=O)n(C)c(=O)n2C,6.1,0.9,38.0,0.6,0.9
CC1C(=O)C(C)C(c2cccs2)NC1c1cccs1 (stereo not drawn),92.5*,0.1,15.3,0.8,0.8
CCOC(=O)N1CCC(c2cc(=O)n3[nH]c(-c4ccccc4)cc3n2)CC1,-8.2,1.1,66.3*,0.3,1.1
COc1ccc(C(=O)CSC2=C(C#N)C3(CCCCC3)C(C#N)=C(N)N2)cc1,99.8*,0,98.0*,0,1.3
Cc1csc2nc(=O)c3ccccc3n12,1.8,1,2.5,1,0.9
Cc1cc(C)c(S(=O)(=O)Nc2ccc[nH]c2=O)c(C)c1,84.8*,0.2,-303.5,4*,2*

# Source: PubChem (Sanford-Burnham Center for Chemical Genomics)
